Source: the supplement of paper PMC12282887
± gives the standard deviation of the averaged measurements.

Experiments:
Assay in all cases: promoter activity interaction Z-score (Lux/OD deviation from empty-vector control); higher = stronger promoter induction by the compound
[1] = test system: E. coli BW25113 acrABp lux reporter
Summary of the method: (§1)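 Every compound was given at four 1:2 dilutions, in biological duplicates, to E. coli BW25113 carrying low-copy luxCDABE promoter reporters in wild-type or single-gene deletion backgrounds. Growth in 40 µl LB Lennox in 384-well plates at 37°C was followed by OD600 and luminescence readings every 30 min for 12 h, integrated over 0–8 h for wild type and 1–9 h for deletion strains, with wells below 10% of the median growth value excluded. Scores are Z-transformed residuals of growth-normalised luminescence fitted against a control.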

[2] = test system: E. coli BW25113 micFp lux reporter
Summary of the method: as §1

[3] = test system: E. coli BW25113 ompFp lux reporter
Summary of the method: as §1

[4] = test system: E. coli BW25113 robp lux reporter
Summary of the method: as §1

[5] = test system: E. coli BW25113 soxSp lux reporter
Summary of the method: as §1

[6] = test system: E. coli BW25113 tolCp lux reporter
Summary of the method: as §1

[7] = 0.11 µg/ml, genetic background: wild type
[8] = 0.11 µg/ml, genetic background: ΔmarA
[9] = 0.11 µg/ml, genetic background: Δrob
[10] = 0.11 µg/ml, genetic background: ΔsoxS
[11] = 0.23 µg/ml, genetic background: wild type
[12] = 0.23 µg/ml, genetic background: ΔmarA
[13] = 0.23 µg/ml, genetic background: Δrob
[14] = 0.23 µg/ml, genetic background: ΔsoxS
[15] = 0.46 µg/ml, genetic background: wild type
[16] = 0.46 µg/ml, genetic background: ΔmarA
[17] = 0.46 µg/ml, genetic background: Δrob
[18] = 0.46 µg/ml, genetic background: ΔsoxS

SMILES: N[C@@H](C(=O)N[C@@H]1C(=O)N2C(C(=O)O)=C(Cl)CS[C@H]12)c1ccccc1 [Cefaclor]
- promoter activity interaction Z-score [1, 7]: -0.0672 ± 0.0046
- promoter activity interaction Z-score [1, 8]: 0.0667 ± 0.63
- promoter activity interaction Z-score [1, 9]: -0.0825 ± 0.022
- promoter activity interaction Z-score [1, 10]: 0.202 ± 0.33
- promoter activity interaction Z-score [1, 11]: 0.0822 ± 0.27
- promoter activity interaction Z-score [1, 12]: -0.226 ± 0.26
- promoter activity interaction Z-score [1, 13]: -0.0254 ± 0.2
- promoter activity interaction Z-score [1, 14]: 0.108 ± 0.18
- promoter activity interaction Z-score [1, 15]: -0.327 ± 0.23
- promoter activity interaction Z-score [1, 16]: 0.267 ± 0.91
- promoter activity interaction Z-score [1, 17]: 0.0322 ± 0.2
- promoter activity interaction Z-score [1, 18]: 0.0468 ± 0.32
- promoter activity interaction Z-score [2, 7]: -0.186 ± 0.14
- promoter activity interaction Z-score [2, 8]: -0.0579 ± 0.053
- promoter activity interaction Z-score [2, 9]: -0.0069 ± 0.16
- promoter activity interaction Z-score [2, 10]: -0.168 ± 0.014
- promoter activity interaction Z-score [2, 11]: 0.286 ± 0.18
- promoter activity interaction Z-score [2, 12]: 0.0237 ± 0.12
- promoter activity interaction Z-score [2, 13]: -0.137 ± 0.035
- promoter activity interaction Z-score [2, 14]: -0.23 ± 0.11
- promoter activity interaction Z-score [2, 15]: -0.0523 ± 0.022
- promoter activity interaction Z-score [2, 16]: -0.0548 ± 0.1
- promoter activity interaction Z-score [2, 17]: 0.072 ± 0.35
- promoter activity interaction Z-score [2, 18]: 0.0997 ± 0.0034
- promoter activity interaction Z-score [3, 7]: -0.0486 ± 0.033
- promoter activity interaction Z-score [3, 8]: 0.00202 ± 0.074
- promoter activity interaction Z-score [3, 9]: -0.037 ± 0.097
- promoter activity interaction Z-score [3, 10]: 0.00353 ± 0.4
- promoter activity interaction Z-score [3, 11]: 0.205 ± 0.32
- promoter activity interaction Z-score [3, 12]: -0.158 ± 0.14
- promoter activity interaction Z-score [3, 13]: 0.0924 ± 0.14
- promoter activity interaction Z-score [3, 14]: -0.0604 ± 0.083
- promoter activity interaction Z-score [3, 15]: -0.3379 ± 0.00077
- promoter activity interaction Z-score [3, 16]: 0.243 ± 0.29
- promoter activity interaction Z-score [3, 17]: 0.261 ± 0.15
- promoter activity interaction Z-score [3, 18]: 0.0432 ± 0.23
- promoter activity interaction Z-score [4, 7]: 0.143 ± 0.35
- promoter activity interaction Z-score [4, 8]: -0.548 ± 0.49
- promoter activity interaction Z-score [4, 9]: -0.0741 ± 0.49
- promoter activity interaction Z-score [4, 10]: -0.204 ± 0.27
- promoter activity interaction Z-score [4, 11]: 0.403 ± 0.76
- promoter activity interaction Z-score [4, 12]: -0.533 ± 0.12
- promoter activity interaction Z-score [4, 13]: -0.17 ± 0.038
- promoter activity interaction Z-score [4, 14]: 0.0114 ± 0.73
- promoter activity interaction Z-score [4, 15]: -0.312 ± 0.44
- promoter activity interaction Z-score [4, 16]: -0.025 ± 0.62
- promoter activity interaction Z-score [4, 17]: -0.475 ± 0.67
- promoter activity interaction Z-score [4, 18]: -0.073 ± 1.2
- promoter activity interaction Z-score [5, 7]: 0.0812 ± 0.014
- promoter activity interaction Z-score [5, 8]: 0.114 ± 0.011
- promoter activity interaction Z-score [5, 9]: 0.166 ± 0.057
- promoter activity interaction Z-score [5, 10]: 0.145 ± 0.29
- promoter activity interaction Z-score [5, 11]: 0.222 ± 0.12
- promoter activity interaction Z-score [5, 12]: 0.143 ± 0.22
- promoter activity interaction Z-score [5, 13]: 0.159 ± 0.22
- promoter activity interaction Z-score [5, 14]: 0.00336 ± 0.19
- promoter activity interaction Z-score [5, 15]: -0.146 ± 0.12
- promoter activity interaction Z-score [5, 16]: -0.0654 ± 0.045
- promoter activity interaction Z-score [5, 17]: 0.255 ± 0.11
- promoter activity interaction Z-score [5, 18]: -0.0397 ± 0.37
- promoter activity interaction Z-score [6, 7]: -0.564 ± 0.28
- promoter activity interaction Z-score [6, 8]: 0.134 ± 0.67
- promoter activity interaction Z-score [6, 9]: 0.613 ± 0.26
- promoter activity interaction Z-score [6, 10]: -0.636 ± 0.056
- promoter activity interaction Z-score [6, 11]: 0.674 ± 0.6
- promoter activity interaction Z-score [6, 12]: -0.149 ± 1.3
- promoter activity interaction Z-score [6, 13]: 0.0751 ± 0.037
- promoter activity interaction Z-score [6, 14]: -0.124 ± 0.055
- promoter activity interaction Z-score [6, 15]: -0.115 ± 0.33
- promoter activity interaction Z-score [6, 16]: -0.727 ± 1.3
- promoter activity interaction Z-score [6, 17]: -0.374 ± 0.56
- promoter activity interaction Z-score [6, 18]: -0.124 ± 0.67
